In PubChem BioAssay (Tox21):
Where “and” joins values, the source holds several entries; their conditions need not be identical. Equal entries are not always repeated. Inconclusive results are not listed. Calls of active or inactive are those of the source. The call rests on the fitted dose curve; in most records, active means well fitted curve in the direction sought with a large enough effect in the repeat runs; inconclusive means weak or mixed curves; inactive means no such curve, though single readings can be large; an effect the other way counts as inactive or inconclusive.

How the values were obtained:
[1] = A CellTox Green Cytotoxicity Assay to monitor cytotoxicity in HEK293 cells - 40 hour (AID 1224871); further: nearly all actives have a fitted effect of over 45% in size; further: potency means the concentration at half of the fitted maximal effect
Summary of the method: (§1)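 Each value comes from one timepoint of a single continuous run in which HEK293 cells with CellTox Green were exposed to compound for up to 40 h at 37 C, dye fluorescence rising with cell death.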

[2] = A CellTox Green Cytotoxicity Assay to monitor cytotoxicity in HEK293 cells - 24 hour (AID 1224875); further: nearly all actives have a fitted effect of over 45% in size; further: potency means the concentration at half of the fitted maximal effect
Summary of the method: as §1

[3] = A CellTox Green Cytotoxicity Assay to monitor cytotoxicity in HepG2 cells - 16 hour (AID 1224876); further: nearly all actives have a fitted effect of over 45% in size; further: potency means the concentration at half of the fitted maximal effect
Summary of the method: (§2)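 Continuous culture of HepG2 cells with a membrane-impermeant DNA dye; rising fluorescence marks dead cells. Compound exposure lasted up to 40 h at 37 C, with reads every 8 h from 0 h.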

[4] = A CellTox Green Cytotoxicity Assay to monitor cytotoxicity in HepG2 cells - 24 hour (AID 1224878); further: nearly all actives have a fitted effect of over 45% in size; further: potency means the concentration at half of the fitted maximal effect
Summary of the method: as §2

[5] = A CellTox Green Cytotoxicity Assay to monitor cytotoxicity in HepG2 cells - 40 hour (AID 1224879); further: nearly all actives have a fitted effect of over 40% in size; further: potency means the concentration at half of the fitted maximal effect
Summary of the method: as §2

[6] = qHTS RealTime-Glo MT Cell Viability Assay in HEK293 cells - 0 hour (AID 1224880)
Summary of the method: (§3)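 qHTS format; HEK293 cells with NanoLuc/prosubstrate reagent, 37 C/5% CO2 for 5 h pre-dosing; compounds 23 nL in DMSO; luminescence at each time point reflects viable cells.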

[7] = qHTS RealTime-Glo MT Cell Viability Assay in HepG2 cells - 32 hour (AID 1224877); further: nearly all actives have a fitted effect of over 55% in size; further: potency means the concentration at half of the fitted maximal effect
Summary of the method: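 Cells + NanoLuc/prosubstrate dispensed (600 cells/well) → 5 h at 37 C/5% CO2 → compounds in DMSO transferred → 40 h incubation at 37 C, luminescence read at 0, 8, 16, 24, 32, 40 h.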

[8] = qHTS RealTime-Glo MT Cell Viability Assay in HEK293 cells - 16 hour (AID 1224872); further: nearly all actives have a fitted effect of over 50% in size; further: potency means the concentration at half of the fitted maximal effect
Summary of the method: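 Tox21 10K qHTS, HEK293, 600 cells/well, RealTime-Glo reagent co-dispensed with cells; 5 h preincubation, compound by pintool, 37 C, luminescence at 0–40 h.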

[9] = qHTS RealTime-Glo MT Cell Viability Assay in HepG2 cells - 8 hour (AID 1224873); further: nearly all actives have a fitted effect of over 55% in size; further: potency means the concentration at half of the fitted maximal effect
Summary of the method: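 Real-time viability: cells seeded at 600 per well together with NanoLuc and cell-permeant prosubstrate, compounds added after 5 h incubation. Luminescence tracked at 0, 8, 16, 24, 32 and 40 h of exposure.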

[10] = qHTS RealTime-Glo MT Cell Viability Assay in HEK293 cells - 40 hour (AID 1224874); details: RealTime-Glo luminescence; max response: active compounds read low; further: nearly all actives have a fitted effect of over 50% in size; further: potency means the concentration at half of the fitted maximal effect
Summary of the method: as §3
On the % scale 0 is the no-effect control and ±100 the full control effect.

Cc1ccc2oc(CN(Cc3ccccc3)C(=O)Nc3c(F)cc(F)cc3F)c(-c3ccc(Cl)cc3)c2c1
inactive: Potency [1] | Potency [2] | Potency [3] | Potency [4] | Potency [5] | Potency [6]

COc1cccc2c1C(=O)c1c(O)c3c(c(O)c1C2=O)C[C@@](O)(C(=O)CO)C[C@@H]3O[C@H]1C[C@H](N)[C@H](O[C@@H]2CCCCO2)[C@H](C)O1
inactive: Potency [1] | Potency [2] | Potency [6]
active: Potency [3] 23.9 µM | Potency [7] 1.9 µM | Potency [4] 9.52 µM | Potency [5] 1.51 µM

C=C(C)C(=O)OCC(O)COc1ccc(C(C)(C)c2ccc(OCC(O)COC(=O)C(=C)C)cc2)cc1 (configuration not stated)
active: Potency [8] 9.77 µM | Potency [9] 19.5 µM | Potency [10] 13.8 µM | Potency [7] 21.9 µM | Potency [5] 43.6 µM
inactive: Potency [2] | Potency [3] | Potency [4] | Potency [6]

O=C1c2c(O)ccc(Nc3ccc(CCO)cc3)c2C(=O)c2c([N+](=O)[O-])ccc(O)c21
inactive: Potency [1] | max response [10] -18.6% | Potency [2] | Potency [3] | Potency [7] | Potency [4] | Potency [5] | Potency [6]

N/C(=N\N=C\c1ccc(Cl)cc1)N/N=C/c1ccc(Cl)cc1
active: Potency [1] 23.9 µM | Potency [2] 23.9 µM | Potency [3] 21.3 µM | Potency [4] 21.3 µM | Potency [5] 23.9 µM

O=S1(=O)CC(Cl)(Cl)C(Cl)(Cl)C1
inactive: Potency [6]
active: Potency [1] 1.95 µM | Potency [9] 8.71 µM | Potency [7] 6.16 µM | Potency [4] 9.77 µM | Potency [5] 6.92 µM

CC(C)OC(=O)c1cc2c(OCC(O)CNC(C)(C)C)cccc2[nH]1 (configuration not stated)
inactive: Potency [9] | Potency [3] | Potency [7] | Potency [4] | Potency [6]
active: Potency [8] 4.77 µM | Potency [10] 9.52 µM

CNCc1cc(F)ccc1Oc1ccc(Cl)c(Cl)c1
active: Potency [1] 49 µM | Potency [10] 43.6 µM | Potency [2] 49 µM | Potency [3] 54.9 µM | Potency [7] 54.9 µM | Potency [4] 49 µM | Potency [5] 49 µM

Cc1ccc(-n2nc(C(C)(C)C)cc2NC(=O)Nc2ccc(OCCN3CCOCC3)c3ccccc23)cc1
inactive: Potency [1] | Potency [9] | Potency [2] | Potency [7] | Potency [4] | Potency [5] | Potency [6]

C=CC(=O)OCCn1c(=O)n(CCOC(=O)C=C)c(=O)n(CCOC(=O)C=C)c1=O
inactive: Potency [6]
active: Potency [1] 21.9 µM | Potency [10] 11 µM | Potency [2] 49 µM | Potency [3] 49 µM | Potency [7] 24.5 µM | Potency [4] 49 µM | Potency [5] 21.9 µM

CCN(CC)CCCC(C)Nc1c2ccc(Cl)cc2nc2ccc(OC)cc12 (configuration not stated)
inactive: Potency [6]
active: Potency [1] 6.01 µM | Potency [10] 3.01 µM | Potency [2] 10.7 µM | Potency [3] 16.9 µM | Potency [7] 6.01 µM | Potency [4] 9.52 µM | Potency [5] 6.01 µM

CCN(CCC#N)c1ccc(N=Nc2c(Cl)cc([N+](=O)[O-])cc2Cl)cc1
inactive: Potency [1] | max response [10] -15.8% | Potency [2] | Potency [3] | Potency [4] | Potency [5] | Potency [6]

CCCCCCCCS(=O)C(C)Cc1ccc2c(c1)OCO2 (configuration not stated)
inactive: Potency [1] | Potency [9] | Potency [2] | Potency [7] | Potency [4] | Potency [5] | Potency [6]

COCCCC/C(=N\OCCN)c1ccc(C(F)(F)F)cc1
active: Potency [5] 26.8 µM
inactive: Potency [1] | Potency [9] | Potency [2] | Potency [6]

CCCCCCCCOc1ccccc1C(=O)Nc1ccc(C(=O)OCC[N+](C)(CC)CC)cc1
active: Potency [1] 26.8 µM | Potency [10] 21.3 µM | Potency [2] 23.9 µM | Potency [4] 26.8 µM | Potency [5] 23.9 µM

O=c1[nH]sc2cc(Cl)ccc12
inactive: Potency [1] | Potency [2] | Potency [6]

CN(C/C=C/C#CC(C)(C)C)Cc1cccc2ccccc12
inactive: Potency [9] | Potency [3] | Potency [7] | Potency [4] | Potency [5] | Potency [6]

CC(C)(C)CC(C)(C)c1ccc(OCCOCC[N+](C)(C)Cc2ccccc2)cc1
active: Potency [8] 24.5 µM and 21.3 µM | Potency [10] 9.76 µM and 8.49 µM | Potency [3] 48.9 µM and 19 µM | Potency [7] 34.6 µM and 9.52 µM | Potency [4] 38.9 µM and 15.1 µM | Potency [5] 24.5 µM and 10.7 µM

Nc1ccc(N)c2ccccc12
active: Potency [8] 54.9 µM | Potency [3] 54.9 µM | Potency [4] 54.9 µM | Potency [5] 54.9 µM
inactive: Potency [2] | Potency [6]

Oc1ccc2c(c1)-c1ccccc1C2
active: Potency [4] 49 µM | Potency [5] 49 µM
inactive: Potency [8] | Potency [7] | Potency [6]

Cc1cc(C2CCCCC2)n(O)c(=O)c1
active: Potency [10] 1.69 µM
inactive: Potency [9] | Potency [2] | Potency [3] | Potency [7] | Potency [4] | Potency [6]

CC1(C)CCC(C)(C)c2cc(C(=O)Nc3ccc(C(=O)O)cc3)ccc21
inactive: Potency [8] | Potency [9] | Potency [7]

CN1CCN(CCC(=O)N2c3ccccc3Sc3ccc(C(F)(F)F)cc32)CC1
inactive: Potency [9] | Potency [6]
active: Potency [7] 26.8 µM | Potency [4] 15.1 µM | Potency [5] 21.3 µM

O=C(Oc1cccc2cccnc12)c1ccccc1
inactive: Potency [8] | Potency [9] | Potency [2] | Potency [6]
active: Potency [5] 0.477 µM

CCC1=C[C@@H]2CN(C1)Cc1c([nH]c3ccccc13)[C@@](C(=O)OC)(c1cc3c(cc1OC)N(C)[C@H]1[C@@](O)(C(=O)OC)[C@H](OC(C)=O)[C@]4(CC)C=CCN5CC[C@]31[C@@H]54)C2
inactive: Potency [2] | Potency [5] | Potency [6]
active: Potency [8] 23.9 µM

Cc1c(C)c2c(c(C)c1OC(=O)CCC(=O)O)CC[C@@](C)(CCC[C@H](C)CCC[C@H](C)CCCC(C)C)O2
active: Potency [7] 55.6 µM
inactive: Potency [9] | Potency [2]

COc1cc(-c2nc(NC(=O)c3cc4cc(C)cc(C)c4n3CC(=O)O)sc2CCC2CCCCC2)c(OC)cc1Cl
active: Potency [10] 22.5 µM | Potency [7] 40 µM | Potency [5] 44.9 µM
inactive: Potency [2] | Potency [6]

CSc1ccc2c(c1)C(N1CCN(C)CC1)Cc1ccccc1S2 (configuration not stated)
inactive: Potency [8] | Potency [9]
active: Potency [3] 26.8 µM | Potency [7] 23.9 µM | Potency [4] 23.9 µM | Potency [5] 23.9 µM

Cc1cc(O)c(Cl)c(C)c1Cl
inactive: Potency [8] | max response [10] -27.6% | Potency [7] | Potency [6]
active: Potency [4] 54.9 µM | Potency [5] 49 µM

Cc1nc(-c2ccc3c(c2)CCN(CCC2CCC(NC(=O)/C=C/c4ccc(F)cc4)CC2)CC3)no1 (configuration not stated)
inactive: Potency [9] | Potency [2] | Potency [3] | Potency [7] | Potency [4] | Potency [6]

Oc1ccc(C2(c3ccc(O)cc3)CC3CC2C2CCCC32)cc1 (configuration not stated)
active: Potency [10] 41.9 µM
inactive: Potency [9] | Potency [3] | Potency [7] | Potency [4] | Potency [6]

C/C=C1/C(=O)C[C@H]2[C@@H]3CCC4=CC(=O)CC[C@]4(C)[C@H]3CC[C@]12C
active: Potency [8] 43.5 µM | Potency [5] 43.5 µM
inactive: Potency [2] | Potency [7]

CN1CCC(Nc2ncc3ncnc(Nc4ccc(F)c(Cl)c4)c3n2)CC1
active: Potency [10] 10.7 µM | Potency [3] 21.3 µM | Potency [4] 23.9 µM | Potency [5] 26.8 µM
inactive: Potency [9]

O=[N+]([O-])c1cc(Cl)c(Cl)c(Cl)c1Cl
inactive: Potency [8] | Potency [9] | Potency [3] | Potency [7] | Potency [6]

Cc1cccc2c1cc1ccc3cccc4ccc2c1c34
inactive: Potency [9] | Potency [3] | Potency [7] | Potency [4] | Potency [5]

CCCCN(CCCC)c1ccc(C(=O)c2ccccc2C(=O)O)c(O)c1
inactive: Potency [9] | max response [10] -24.6% | Potency [7] | Potency [6]

Fc1ccc(C(c2ccc(F)cc2)N2CCN(C/C=C/c3ccccc3)CC2)cc1
active: Potency [10] 19 µM
inactive: Potency [2] | Potency [3] | Potency [4] | Potency [5] | Potency [6]

CCN(C(=O)N(CC)c1ccccc1)c1ccccc1
inactive: Potency [9] | Potency [2] | Potency [3] | Potency [7] | Potency [4] | Potency [5] | Potency [6]

c1cc(C(c2ccc(OCC3CO3)cc2)c2ccc(OCC3CO3)cc2)ccc1OCC1CO1 (configuration not stated)
inactive: Potency [8] | Potency [9] | Potency [2] | Potency [3] | Potency [4] | Potency [5] | Potency [6]
